{
  "source": "ChEMBL document CHEMBL3988442",
  "about": "“University of Dundee, Small-Polar-MMV Screening Library” (2021)",
  "note": "In all, about 48,000 compounds went through this assay and about 13,000 (27%) showed an effect of 50% or more. The list shows a part of the results.",
  "data": [
    {"test_system": "Wolbachia pipientis", "test": "Anti-Wolbachia Cell-Based Screen", "type": "functional", "parameters": "scale not given: in the data most compounds retested in dose-response had high values", "conditions": "5 µM", "units": {"Percent Effect": "%"}, "values": [
      {"smiles": "COC(=O)c1cccc2nc([C@H]3CCN(Cc4ccccc4C)C3)oc12", "Percent Effect": 0.4423},
      {"smiles": "Cc1ccc(C(C(=O)O)N2CCCN(Cc3ccccn3)CC2)c(F)c1", "note": "(stereo not given)", "Percent Effect": -1.838},
      {"smiles": "CN(C)C1COC2(CCN(C(=O)c3cccc(Cl)c3)CC2)C1.O=C(O)C(F)(F)F", "note": "(stereo not given)", "Percent Effect": -2.157},
      {"smiles": "Cc1ccsc1[C@@H]1CCN(C(=O)CCc2n[nH]c(C)c2C)C[C@H]1O", "Percent Effect": 6.25},
      {"smiles": "O=C(NCCc1ccn(-c2ccccc2)n1)N1CCCC(CO)C1", "note": "(stereo not given)", "Percent Effect": 104.8},
      {"smiles": "COc1ccc2c(c1)CCCN(C(=O)NCC1CCCO1)C2", "note": "(stereo not given)", "Percent Effect": 114.2},
      {"smiles": "CNc1c(NCc2ccco2)c(=O)c1=O", "Percent Effect": 113.6},
      {"smiles": "NC(=O)C1CCN(Cn2nc(-c3ccc(F)cc3)oc2=O)CC1", "Percent Effect": -1.438},
      {"smiles": "CCCS(=O)(=O)N1CCN(c2ccnc(N3CCCCC3)n2)CC1", "Percent Effect": -4.762},
      {"smiles": "O=C(NCCc1nnc2n1CCC2)NCC1(c2ccccc2F)CC1", "Percent Effect": 109},
      {"smiles": "Cc1cnn(CC2CCCN2CC(=O)N(C)Cc2ccco2)c1", "note": "(stereo not given)", "Percent Effect": -7.327},
      {"smiles": "O=C(CCc1ccc(Br)cc1)NCCc1nnc[nH]1", "Percent Effect": 7.079},
      {"smiles": "CC(C)c1nnc(CN(C)C(c2ccc(F)cc2)c2cccnc2)o1", "note": "(stereo not given)", "Percent Effect": 1.551},
      {"smiles": "COc1ccc(C(=O)NCc2cccnc2N2CCOCC2)o1", "Percent Effect": -8.247},
      {"smiles": "Nc1c(N2CCCC2)ncnc1N1CCOCC1", "Percent Effect": 108.5},
      {"smiles": "COc1cccc(CNC(CN2CCN(C)CC2)c2ccccc2)c1", "note": "(stereo not given)", "Percent Effect": -4.654},
      {"smiles": "Cc1ccc(C)c(-c2csc(N)c2C#N)c1", "Percent Effect": -0.8217},
      {"smiles": "NC(=O)CN1CCC(NC(=O)N2CCCC2c2ccncc2)CC1", "note": "(stereo not given)", "Percent Effect": -10.76},
      {"smiles": "Cc1cc(C2CCCN(C(=O)c3ccc(C)[nH]c3=O)C2)n[nH]1", "note": "(stereo not given)", "Percent Effect": 8.066},
      {"smiles": "Cc1c[nH]c(CN2CCN(C)C3(CCC(=O)N(CC4CC4)CC3)C2)n1", "note": "(stereo not given)", "Percent Effect": -1.954},
      {"smiles": "Cc1ncsc1CN1CCn2c(COc3cccnc3)cnc2C1C.O=C(O)C(F)(F)F.O=C(O)C(F)(F)F", "note": "(stereo not given)", "Percent Effect": -6.197},
      {"smiles": "CCN(CC)S(=O)(=O)N1CC[C@H](c2ccccc2)[C@@H]2[C@H]1CCCCN2C", "Percent Effect": 135.6},
      {"smiles": "COCC(=O)NC(c1ccc(Cl)cc1)c1noc(C)n1", "note": "(stereo not given)", "Percent Effect": 10.23},
      {"smiles": "OC1(CN(Cc2cccnc2)C2CCCCC2)CNCCOC1", "note": "(stereo not given)", "Percent Effect": 96.56},
      {"smiles": "CC(C(=O)N1CCC(Cc2ccc(F)cc2)CC1)n1ccnc1", "note": "(stereo not given)", "Percent Effect": -3.796},
      {"smiles": "COCC(=O)NCC1CCN(Cc2ccsc2)CC1", "Percent Effect": 155},
      {"smiles": "CC(C)c1ccc(-n2ncc(C(=O)N(C)C3CCN(C)CC3)c2N)cc1", "Percent Effect": 117},
      {"smiles": "COc1cccc(CN2CCCC2c2c(C)nn(C)c2C)c1", "note": "(stereo not given)", "Percent Effect": 0.6284},
      {"smiles": "CCc1cccc(NC(=O)NC2CCc3nc(C)nn3C2)c1", "note": "(stereo not given)", "Percent Effect": -9.583},
      {"smiles": "CC(C)c1nc(CN2CCN(CC3CCCO3)CC2)cs1", "note": "(stereo not given)", "Percent Effect": 2.342},
      {"smiles": "Cn1ccnc1NC[C@@H]1CCC[C@@H]2CN(CC3CC3)C[C@@H]21.O=C(O)C(F)(F)F", "Percent Effect": 12.38},
      {"smiles": "N#Cc1ccccc1CN1CCC(c2nccn2CC2CCC2)CC1", "Percent Effect": 43.99},
      {"smiles": "CCc1noc(CN(C)CCC(=O)Nc2ccc(Cl)cc2)n1", "Percent Effect": -6.397},
      {"smiles": "Cc1ccc(NC(=O)CNc2ccn(CC(N)=O)n2)c(Cl)c1", "Percent Effect": 2.31},
      {"smiles": "CC(=O)N1CCN(c2cc(C3CN(C)CCO3)nc(C)n2)CC1", "note": "(stereo not given)", "Percent Effect": -11.29},
      {"smiles": "CS(=O)(=O)NCc1cc2n(n1)CCCN(Cc1nc3ccccc3[nH]1)C2", "Percent Effect": 2.68},
      {"smiles": "O=C(OCc1cccc(F)c1)c1cccc(C(=O)N2CCCC2)n1", "Percent Effect": -9.061},
      {"smiles": "O=C(c1ccc[nH]1)N1CCc2ncc(Cn3cccn3)n2CC1", "Percent Effect": 112.6},
      {"smiles": "O=C(CN1CCCC(c2noc(C3CC3)n2)C1)N1CCCC1", "note": "(stereo not given)", "Percent Effect": -17.34},
      {"smiles": "CS(=O)(=O)CC(=O)N1C[C@H]2CCC[C@@]2(COc2ccccn2)C1.O=C(O)C(F)(F)F", "Percent Effect": 109.7},
      {"smiles": "CCN(Cc1ccc2c(c1)OCCO2)S(=O)(=O)N(C)C(C)C", "Percent Effect": -1.208},
      {"smiles": "CCN(C(=O)c1nc2c(s1)CCCN2c1ccc(C)nn1)C(C)C", "Percent Effect": 87.32},
      {"smiles": "N#Cc1c(Cl)nsc1N1CCN(CC2CCCCC2)CC1", "Percent Effect": 3.475},
      {"smiles": "Cc1nc(N2CCN(C(=O)c3ccc(O)cc3)CC2)c2cnn(C)c2n1", "Percent Effect": 3.35},
      {"smiles": "CC(=O)c1cccc(OC(C)C(=O)Nc2cnn(CCN(C)C)c2)c1", "note": "(stereo not given)", "Percent Effect": -1.957},
      {"smiles": "CC(C)C[C@H](Nc1nc(C2CCCC2)nc2c1cnn2C)C(N)=O", "Percent Effect": 1.529},
      {"smiles": "COc1c(CNC2CCOc3c(Cl)cccc32)c(C)nn1C.Cl", "note": "(stereo not given)", "Percent Effect": -20.37},
      {"smiles": "CCN(C)C(=O)c1cc(-c2ccn(C(C)C)n2)n2ccccc12", "Percent Effect": 6.69},
      {"smiles": "CCC(C)N(C)CCNC(=O)NCc1cccc(-n2cncn2)c1", "note": "(stereo not given)", "Percent Effect": 23.44},
      {"smiles": "Cc1ccc2cccc(C(=O)NCCOCC3CC3)c2n1", "Percent Effect": 4.026},
      {"smiles": "O=C(c1cscn1)N1CCC2(CCN(S(=O)(=O)c3ccccc3)C2)C1", "note": "(stereo not given)", "Percent Effect": -2.264},
      {"smiles": "CC(Cc1cccnc1)Nc1ncnc2cccc(F)c12", "note": "(stereo not given)", "Percent Effect": -13.17},
      {"smiles": "CN(Cc1cnn(C)c1)C1CCN(c2cccc(-c3cscn3)c2)CC1", "Percent Effect": -7.204},
      {"smiles": "CCN(CC(F)(F)F)C(=O)C1CCCN(Cc2nc(C)c(C)o2)C1", "note": "(stereo not given)", "Percent Effect": -1.409},
      {"smiles": "O=c1[nH]c(CN(Cc2ccco2)C2CCCC2)nc2ccccc12", "Percent Effect": 5.367},
      {"smiles": "Cc1c(C(=O)NCC2CCN(Cc3c[nH]cn3)C2)[nH]c2ccccc12", "note": "(stereo not given)", "Percent Effect": 1.148},
      {"smiles": "Cc1cccc(-c2nc(CN3CCn4c(nnc4C4CC4)C3)no2)c1", "Percent Effect": 0.9786},
      {"smiles": "CSCC(=O)N1C[C@H]2CC[C@@H]1CN(Cc1ccccc1)C2", "Percent Effect": -24.58},
      {"smiles": "CCC(=O)NC1CCN(c2cccc(CC)c2)CC1", "Percent Effect": -2.51},
      {"smiles": "NC(=O)C1CCN(C(=O)Cc2ccc(Cl)c(Cl)c2)CC1", "Percent Effect": -1.39},
      {"smiles": "CC(C)N1CC[C@H]2[C@H](C[C@@H](Cn3cccn3)N2c2nccs2)C1.O=C(O)C(F)(F)F.O=C(O)C(F)(F)F.O=C(O)C(F)(F)F", "Percent Effect": 108.8},
      {"smiles": "Cn1cnc2c1C(COCC1CC1)CN(C(=O)Cc1ccsc1)C2.O=C(O)C(F)(F)F", "note": "(stereo not given)", "Percent Effect": 12.67},
      {"smiles": "COC(=O)c1ccc(N(C)C2CCC2)nn1", "Percent Effect": -14.02},
      {"smiles": "CCc1cnc2c(c1Nc1cccc(OC)c1)c(=O)n(C)c(=O)n2C", "Percent Effect": 98.75},
      {"smiles": "CCc1ccc2occ(CC(=O)N3CCC4(CCCN(C)C4=O)C3)c2c1", "note": "(stereo not given)", "Percent Effect": -37.19}
    ]}
  ]
}
